Source: PubChem (National Center for Advancing Translational Sciences (NCATS))
Shown are actives, neighbours in structure and some others; about 7.3% of the full set was active somewhere.
p53 reactivator = mutant p53 re-activation in reporter cells | H1299 p53-A138V BP100-luciferase reporter, luminescence, 24 h | Potency, µM (titrated, usually from 92.2 µM), actives largely listed as activators | hit rate 0.063% among 320,000; note: nearly all actives have a fitted effect of over 45% in size
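p53-null H1299 cells stably carrying temperature-sensitive p53-A138V and a BP100-luciferase reporter were pinned with compounds (4-point, 1:5 series) and held 24 hrs at 37 deg C. Luminescence was read 10 min after detection reagent.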
Rab9 promoter act = activators of Rab9 promoter; Huh7 Rab9 promoter-luciferase reporter, luminescence, 24 h; Potency, µM (top dose mostly 9.22 µM), usual class: activators; hit rate 2.8% among 320,000; AID 485297; note: nearly all actives have a fitted effect of over 60% in size
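Huh7 cells stably carrying a Rab9 promoter-luciferase reporter, 1500 cells per well in OP-MEM I with 10% FBS, treated with compound 24 hours at 37C. Luciferase activity read by luminescence after 10 minutes with Amplite reagent.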
ELG1 genotoxic = genotoxicity induction in ELG1-luciferase HEK293T cells. HEK293T ELG1-luciferase reporter, luminescence, 16 h. Potency, µM (doses to about 46 µM), usual class: activators. hit rate 1.3% among 330,000. AID 504466; note: nearly all actives have a fitted effect of over 60% in size
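HEK293T cells expressing luciferase-tagged ELG1 were exposed to compound or DMSO vehicle for 16 hr at 37 °C and 5% CO2. Luciferase activity was then measured with ONE-Glo after 30 min at room temperature.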
SMN2 splice up = enhancers of SMN2 splice variant expression; HEK293 SMN2-luciferase splicing reporter, luminescence, 30-36 h; Potency, µM (series often up to 46.1 µM), actives largely listed as activators; hit rate 2.8% among 210,000; AID 1458; note: nearly all actives have a fitted effect of over 55% in size
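HEK293 cells carry an SMN2 minigene-luciferase reporter in which exon 7 inclusion puts luciferase in frame. Cells were seeded at 2000 cells/well, attached for 10-12 hours, then exposed to compounds for 30-36 hours at 37C before ONE-Glo luminescence.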
NPC1 prom act = NPC1 promoter activation | Huh7 NPC1 promoter luciferase reporter, 24 h | Potency, µM (series often up to 9.22 µM), hits mostly activators | hit rate 2.4% among 320,000 | AID 485313; note: nearly all actives have a fitted effect of over 60% in size
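Luminescence read-out of NPC1 promoter-driven luciferase in stably transfected Huh7 cells; compounds delivered in DMSO and left 24 h at 37C, 5% CO2, qHTS titration format.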
FLuc counter = counter-screen for miR-21 project: firefly luciferase inhibitors or activators. hit rate 6.9% among 360,000. purified FLuc, Km substrates, luminescence inhibition. Potency, µM (titrated, usually from 57.5 µM), actives largely listed as inhibitors; note: nearly all actives have a fitted effect of over 55% in size
Target sequence (P08659 whole entry, looked up): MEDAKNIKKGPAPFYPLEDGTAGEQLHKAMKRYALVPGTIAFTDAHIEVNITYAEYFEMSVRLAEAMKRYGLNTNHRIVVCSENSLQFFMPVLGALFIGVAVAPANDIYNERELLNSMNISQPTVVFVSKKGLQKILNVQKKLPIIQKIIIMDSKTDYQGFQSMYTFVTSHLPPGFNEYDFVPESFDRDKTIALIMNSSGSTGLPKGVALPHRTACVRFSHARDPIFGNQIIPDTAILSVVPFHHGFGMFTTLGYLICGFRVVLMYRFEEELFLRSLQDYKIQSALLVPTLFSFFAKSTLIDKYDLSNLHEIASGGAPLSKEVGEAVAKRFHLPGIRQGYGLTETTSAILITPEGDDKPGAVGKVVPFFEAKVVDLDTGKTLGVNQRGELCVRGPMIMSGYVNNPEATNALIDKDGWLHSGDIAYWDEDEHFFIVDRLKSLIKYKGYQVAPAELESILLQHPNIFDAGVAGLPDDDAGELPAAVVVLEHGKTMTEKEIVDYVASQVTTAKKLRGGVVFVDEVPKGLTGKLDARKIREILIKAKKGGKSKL
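Purified P. pyralis luciferase (10nM final) with 10uM D-luciferin and 10uM ATP (Km levels) in 50mM Tris acetate pH 7.5, 10mM Mg acetate, 0.01% Tween-20, 0.05% BSA; qHTS 6-point titration, ~60 µM downward; luminescence read.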
Numbers stand for hits; . = inactive; ? = inconclusive; / = not tested or not shown; [ ] = another dose, or the depositor's remark. Calls come from the whole dose curve; as a rule, active = well fitted curve in the direction sought with a large enough effect; inconclusive = small, poorly fitted or top-dose-only effect, or another doubt; inactive = no such curve, though single readings can be large; an effect the other way counts as inactive or inconclusive.

SMILES	p53 reactivator	Rab9 promoter act	ELG1 genotoxic	SMN2 splice up	NPC1 prom act	FLuc counter
Cc1ccc(Cl)cc1N1CCN(C(=O)C2CCCN(S(=O)(=O)c3ccc(Br)s3)C2)CC1 (centres undefined)	/	/	/	.	/	.
O=c1c2ccccc2nc(-c2cccs2)n1-c1ccccc1	.	.	.	.	.	.
N#CC(C#N)=NNc1ccc(-n2ccc(C(F)(F)F)n2)cc1	.	.	.	/	.	15.1µM
Cc1ccc(-c2nc3ccc(Cl)cc3n2OC(=O)N(C)C)cc1	.	3.16µM	2.91µM	.	3.16µM	?
Cc1ccc(NC(=O)C2CCN(C(=O)c3cnn(-c4ccccc4)c3-n3cccc3)CC2)cc1Cl	/	/	/	.	/	?
C#CCO	/	/	/	.	/	/
Cc1cccc(Cn2cccc(C(=O)Nc3nc4ccccc4s3)c2=O)c1	/	/	/	/	/	6.01µM
CCN(CC)C(=O)c1ccc(NC(=O)c2cccc(S(=O)(=O)N3CCN(C)CC3)c2)cc1	.	.	.	/	.	.
NC(N)=N/N=C/c1cn(-c2ccccc2)nc1-c1cccs1	.	.	.	.	.	4.26µM
CC1CN(CC(=O)c2ccccc2Cl)CC(C)O1 (centres undefined)	.	.[1.84 µM]	.	/	.	.
Cn1cnc2cc(NC(=O)c3ccc(Cl)cc3)ccc21	?	2.82µM	?	11.2µM	2.82µM	12µM
FC(F)(F)c1ccc(CSc2ccccn2)cc1	.	.	.	/	.	15.1µM
CCOc1cccc(N2C(=O)/C(=C/c3ccco3)C(=O)NC2=S)c1	/	.	.	/	.	21.3µM
CC(=O)Nc1ccccc1C(=O)OCC(=O)c1ccccc1Cl	?	3.55µM	?	.	?	9.53µM
O=c1nc(/C=C/c2ccc(Cl)cc2Cl)cc(C(F)(F)F)[nH]1	.	.	.	/	.	10.7µM
On1ccccc1=S	.	.	.	/	.	8.49µM
CCC(Oc1ccc(Cl)cc1)C(=O)OC1CC2CCC(C1)N2C (centres undefined)	/	/	/	.	/	/
Cc1nc(Cl)sc1C(=O)Nc1ccc2ccccc2c1	?	?	?	12.6µM	.	7.57µM
N#CCCn1cc(C=C2C(=O)NC(=O)NC2=O)c(-c2ccccc2)n1	.	.	.	.	.	?
CC(=O)OCC1=C(C(=O)O)N2C(=O)[C@@H](NC(=O)CCC[C@@H](N)C(=O)O)[C@H]2SC1	/	.	/	/	.	/
O=C(CSc1ncnc2c1nnn2-c1ccc(F)cc1)NCC1CCCO1 (centres undefined)	.	.	.	.	.	13.5µM
CCN(CC)c1ccc(/C=C/[N+](=O)[O-])cc1	.	.	?	.	.	19µM
Nc1ccccc1C(=O)OCC(=O)Nc1ccc(Br)cc1F	.	.	.	.	.	.
Cc1ccc(OP(=O)(Oc2ccc(C)cc2)N2C=Cc3ccccc3[C@H]2C#N)cc1	/	/	/	.[9.22 µM]	/	/
C[C@@H]1C(=O)O[C@@H]2C[C@]34[C@H]5C[C@@H](C(C)(C)C)[C@@]36[C@@H](OC(=O)[C@@H]6O)O[C@@]4(C(=O)O5)[C@@]12O	/	/	/	.	/	/
SMILES	p53 reactivator	Rab9 promoter act	ELG1 genotoxic	SMN2 splice up	NPC1 prom act	FLuc counter
CCN(CC)C(=O)c1ccc(NC(=O)c2cccc(F)c2)cc1	.	.	?	.	.	15.1µM
CCOc1ccc2nc(NC(=O)c3cccn(Cc4ccccc4C)c3=O)sc2c1	/	/	/	/	/	15.1µM
Cc1ccc(/C=C2\C(=O)NC(=S)N(c3ccc(F)cc3)C2=O)o1	/	.	.	/	.	?
COc1cccc(N2C(=O)/C(=C/c3ccc(C)o3)C(=O)NC2=S)c1	.	.	.	/	.	15.1µM
Cc1ccc2nc(NC(=O)c3cccn(Cc4ccccc4F)c3=O)sc2c1	/	/	/	/	/	.
Cc1ccc(N2C(=O)NC(=O)/C(=C\c3ccc([N+](=O)[O-])o3)C2=O)cc1	.	.	.	.	.	26.9µM
Cc1cc(NC(=O)CCl)on1	.	.	.	.	.	.
CC1CCN(CC(=O)c2ccc3c(c2)OCCO3)CC1	.	?	?	12.6µM	?	10.7µM
CCCCOC(=O)c1ccccc1N	/	/	/	.	/	/
CCCN(CCC)[C@@H]1CCc2c(F)ccc(O)c2C1	/	/	/	.	/	/
C=C(Cl)Cl	/	/	/	.	/	/
Cc1ccc(OCCOc2cccc(C=C3C(=O)NC(=O)NC3=O)c2)cc1	.	0.316µM	.	/	0.316µM	8.49µM
CCCCCCOC(=O)c1ccccc1N	.	.	?	.	.	16.9µM
Cc1cc(C)n(-c2ccc(NN=C(C#N)C#N)cc2)n1	.	.	.	/	.	15.1µM
O=[As](O)(O)c1ccc(N=Nc2ccc(O)cc2)cc1	.	.	.	.[9.22 µM]	.	13.5µM
COc1ccccc1/C=C1\C(=O)NC(=S)N(c2ccccc2)C1=O	.	.	.	/	.	.
O=P(O)(O)CCP(=O)(O)O	/	/	/	.[9.22 µM]	/	/
O=C1NC(=S)N(c2ccccc2)C(=O)/C1=C/c1ccco1	.	.	.	/	.	19µM
CN(C)C(=O)Oc1ccnc2cc(Cl)ccc12	.	.	.	?	.	.
Cc1ccnc(SCc2nc3ccccc3s2)n1	?	3.55µM	9.2µM	11.2µM	?	6.75µM
CNCC[C@@H](Oc1ccc(C(F)(F)F)cc1)c1ccccc1	/	.	.	.	.	.
COc1cccc(N2C(=O)NC(=O)/C(=C/c3ccc4c(c3)Cc3ccccc3-4)C2=O)c1	.	.	.	.	.	21.3µM
COc1ccc(C(CC(=O)N2CCC3(CC2)OCCO3)NS(=O)(=O)c2ccc(F)cc2)cc1 (centres undefined)	.	3.55µM	.	.	.	.
CC1CCN(CC(=O)c2ccccc2Cl)CC1	?	?	?	?	.	10.7µM
COc1cc(/C=C2/C(=O)NC(=O)N(c3ccccc3)C2=O)ccc1O	.	.	.	.	.	?
SMILES	p53 reactivator	Rab9 promoter act	ELG1 genotoxic	SMN2 splice up	NPC1 prom act	FLuc counter
ClC=C(Cl)Cl	/	/	/	.	/	/
CN(C)C(=O)Nc1ccc(Cl)cc1	/	/	/	.	/	/
O=C1N=C(N2CCCCC2)SC1=C1CCCCC1	?	2.82µM	16.4µM	.	?	13.5µM
Cc1ccc(-c2cc(NC(=O)c3ccccc3)on2)cc1	.	2.24µM	?	/	?	2.39µM
CO[C@@H]([CH2][Hg])CN1C(=O)c2ccccc2S1(=O)=O.Cn1c(=O)c2nc[nH]c2n(C)c1=O	/	/	/	.[9.22 µM]	/	/
CCN(CC)S(=O)(=O)c1ccc(NN=C(C#N)C#N)cc1	.	.	.	/	.	?
Oc1ccc2c3c1O[C@H]1c4c(c5ccccc5n4Cc4ccccc4)C[C@@]4(O)C(C2)N(CC2CC2)CC[C@]314	/	/	/	.	/	/
Nc1ccccc1C(=O)OCCc1ccccc1	?	0.794µM	?	14.1µM	1.12µM	1.9µM
C[C@H](NC(=O)[C@@H](N)Cc1ccc(O)cc1)C(=O)N[C@@H](Cc1ccccc1)C(=O)NCC(=O)N[C@@H](Cc1ccc(O)cc1)C(=O)N1CCC[C@H]1C(=O)N[C@@H](CO)C(N)=O	/	/	/	.	/	/
C=C[C@@H]1CN2CC[C@H]1CC2[C@H](O)c1ccnc2ccccc12 (some centres undefined)	/	/	/	.[9.22 µM]	/	/
